The values below come from PubChem BioAssay (NCI).

Among the test systems are NCI-H23 lung; NCI-H226 lung; NCI-H322M lung; HOP-62 NSCLC; NCI-H460 lung; NCI-H522 lung; A549/ATCC NSCLC; 786-0 renal; COLO 205 colon; DU-145 prostate; K-562 leukemia; MDA-MB-231 breast; SF-268 CNS; SF-295 CNS; SF-539 CNS; UACC-257 melanoma; M14 melanoma; MALME-3M melanoma; RXF 393 renal.
Holding throughout (assay): NCI-60 one-dose screen, 48 h (100 = growth as untreated, 0 = no growth, -100 = all killed)
Conditions in all cases: 10 µM

Each structure is given as a SMILES string. The panel holds about 83,000 compounds, 20% with a hit somewhere; the sample as a whole holds those more often.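 Step 1: grow cells in 96-well plates. Step 2: add test compound at a single concentration. Step 3: incubate 48 h. Step 4: record percent growth.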 Unmarked numbers belong to inactive results. Active and inactive are the calls of the source. How the source made its calls: active means growth percent below 10; inactive means the rest.

Regarding `O=C(O)c1cccc([N+](=O)[O-])c1O`, the growth is 98.9% with NCI-H23 lung; 104% in the assay with NCI-H226 lung; 97.3% with NCI-H322M lung; 96% in the assay with HOP-62 NSCLC; 104% in the assay on NCI-H460 lung; 101% with NCI-H522 lung. The growth in the assay with A549/ATCC NSCLC is 111%; in the assay with 786-0 renal it was 102%; in the assay on COLO 205 colon it was 105%; with DU-145 prostate, 109%; in the assay on K-562 leukemia, 106%; in the assay with MDA-MB-231 breast, 103%. The growth in the assay with SF-268 CNS was 106%; in the assay with SF-295 CNS, 90.8%; in the assay on SF-539 CNS it was 114%; with UACC-257 melanoma it was 107%; in the assay on M14 melanoma, 94.1%.
As for `Cc1cc(=O)[nH]c(NN=C2CCCC2)n1`, the growth was 122% with NCI-H23 lung; 101% in the assay on NCI-H226 lung; 108% with NCI-H322M lung; 105% in the assay with HOP-62 NSCLC; 116% with NCI-H460 lung; 103% with NCI-H522 lung. Also, the growth is 123% in the assay on A549/ATCC NSCLC; 102% in the assay on 786-0 renal; 118% in the assay on COLO 205 colon; 112% in the assay with DU-145 prostate; 108% in the assay on MALME-3M melanoma; 102% with MDA-MB-231 breast. Besides, the growth with RXF 393 renal was 121%; in the assay with SF-268 CNS, 112%; in the assay with SF-295 CNS it was 108%; in the assay on SF-539 CNS, 107%; with UACC-257 melanoma, 125%; with M14 melanoma, 112%.
Take `C=CC(O)CCC` (centres undefined): the growth in the assay with NCI-H23 lung is 106%; with NCI-H226 lung, 115%; in the assay with NCI-H322M lung, 103%; in the assay on HOP-62 NSCLC it was 110%; in the assay with NCI-H460 lung, 104%; in the assay with NCI-H522 lung, 99.6%. Further, the growth in the assay on A549/ATCC NSCLC was 91.5%; in the assay on 786-0 renal it was 105%; in the assay with DU-145 prostate, 112%; with K-562 leukemia it was 104%; in the assay with MALME-3M melanoma, 106%; with MDA-MB-231 breast it was 106%. Also, the growth with RXF 393 renal is 121%; in the assay on SF-268 CNS, 107%; in the assay with SF-295 CNS it was 91.1%; with SF-539 CNS it was 102%; in the assay on UACC-257 melanoma, 90.3%; in the assay with M14 melanoma, 106%.
For the compound `CC1=C(/C=C/C(C)=C/C=C/C(C)=C/CO)C(C)(C)CCC1`, the growth was 102% in the assay on NCI-H23 lung; 104% in the assay with NCI-H226 lung; 105% in the assay with NCI-H322M lung; 104% with HOP-62 NSCLC; 117% with NCI-H460 lung; 105% in the assay on NCI-H522 lung. Also, the growth in the assay with A549/ATCC NSCLC is 102%; with 786-0 renal it was 103%; in the assay with COLO 205 colon, 110%; with DU-145 prostate it was 112%; with MALME-3M melanoma it was 120%; with MDA-MB-231 breast, 102%. Besides, the growth in the assay with SF-268 CNS is 114%; in the assay with SF-295 CNS, 110%; with SF-539 CNS it was 105%; with UACC-257 melanoma, 99.9%; in the assay with M14 melanoma, 104%.
Regarding `C#Cc1cccc(NC(=O)c2ccc(Cl)cc2Cl)c1`, the growth with NCI-H23 lung is 102%; in the assay on NCI-H226 lung, 104%; with NCI-H322M lung, 98.3%; in the assay with HOP-62 NSCLC, 108%; in the assay on NCI-H460 lung, 105%; in the assay with NCI-H522 lung, 74.4%. Also, the growth is 48.7% in the assay on A549/ATCC NSCLC; 99.9% in the assay with 786-0 renal; 112% in the assay on DU-145 prostate; 85.5% with K-562 leukemia; 108% with MALME-3M melanoma; 118% in the assay on MDA-MB-231 breast. Further, the growth with RXF 393 renal is 105%; in the assay on SF-268 CNS it was 98.9%; with SF-295 CNS it was 107%; with SF-539 CNS, 95.7%; with UACC-257 melanoma it was 108%; with M14 melanoma it was 98%.
Regarding `O=[N+]([O-])c1ccc(O)c(S(=O)(=O)O)c1`, the growth was 103% in the assay with NCI-H23 lung; 102% in the assay with NCI-H226 lung; 126% in the assay with NCI-H322M lung; 101% with HOP-62 NSCLC; 109% in the assay on NCI-H460 lung; 104% with NCI-H522 lung. Moreover, the growth in the assay with A549/ATCC NSCLC is 106%; in the assay on 786-0 renal, 104%; with COLO 205 colon it was 122%; in the assay with DU-145 prostate, 110%; in the assay with MALME-3M melanoma, 127%; in the assay on MDA-MB-231 breast, 88.7%. In addition, the growth in the assay on RXF 393 renal is 117%; in the assay on SF-268 CNS, 114%; in the assay with SF-295 CNS, 102%; in the assay on SF-539 CNS, 100%; in the assay on UACC-257 melanoma, 99.3%; with M14 melanoma, 109%.
`c1csc(-c2cc(-c3cc(-c4cccs4)[nH]n3)n[nH]2)c1`: the growth is 91% with NCI-H23 lung; 79.1% in the assay on NCI-H226 lung; 94.4% in the assay on NCI-H322M lung; 88.3% in the assay with HOP-62 NSCLC; 107% in the assay with NCI-H460 lung; 88.9% with NCI-H522 lung. In addition, the growth was 107% with A549/ATCC NSCLC; 98.9% in the assay with 786-0 renal; 106% with DU-145 prostate; 84.7% in the assay on K-562 leukemia; 88.3% with MALME-3M melanoma; 112% in the assay with RXF 393 renal. The growth with SF-268 CNS was 107%; with SF-295 CNS it was 96.8%; with SF-539 CNS, 93.8%; with UACC-257 melanoma, 109%; in the assay on M14 melanoma, 96.9%.
Consider `CN(C)c1ccc2nc3ccc(=N)cc-3sc2c1`, for which the growth is 14.7% in the assay on NCI-H23 lung; 77.1% in the assay with NCI-H226 lung; 85.4% in the assay with NCI-H322M lung; 54.4% with HOP-62 NSCLC; 56.7% with NCI-H460 lung; 14.7% in the assay on NCI-H522 lung. The growth in the assay with A549/ATCC NSCLC was 13.6%; with 786-0 renal, 66.2%; with DU-145 prostate, 86.7%; in the assay with K-562 leukemia it was 20.1%; with MALME-3M melanoma, 8.19% (active); in the assay on MDA-MB-231 breast, 11.5%. Besides, the growth in the assay on RXF 393 renal is 70.7%; in the assay on SF-268 CNS it was 54.2%; in the assay on SF-295 CNS it was 86.1%; with SF-539 CNS, -11.3% (active); in the assay with UACC-257 melanoma it was 13.9%; with M14 melanoma, 24.7%.
With `C/C(=N\O)C1(O)CCCCC1`, the growth in the assay with NCI-H23 lung is 99.5%; in the assay on NCI-H226 lung it was 97.7%; with NCI-H322M lung it was 87.6%; with HOP-62 NSCLC, 106%; in the assay on NCI-H460 lung, 98.3%; in the assay with NCI-H522 lung, 92.8%. Moreover, the growth in the assay on A549/ATCC NSCLC is 102%; in the assay with 786-0 renal, 99%; in the assay on COLO 205 colon, 99.4%; with DU-145 prostate, 100%; in the assay on K-562 leukemia, 106%; in the assay with MALME-3M melanoma, 114%. The growth in the assay on MDA-MB-231 breast was 94.7%; with SF-268 CNS it was 82.7%; with SF-295 CNS it was 110%; with SF-539 CNS, 99.2%; in the assay on UACC-257 melanoma it was 98.3%; in the assay on M14 melanoma, 110%.
